Measurements: PubChem BioAssay (NCATS)
“And” between values parts separate entries of the source, which are not always exact repeats. Equal values may be shown once. Inconclusive results are not listed. Some compounds were tested as several samples or in several runs, with calls that do not always agree. The source made the active and inactive calls. The call rests on the fitted dose curve; in most records, active means well fitted curve in the direction sought with a large enough effect; inconclusive means small, poorly fitted or top-dose-only effect, or another doubt; inactive means no such curve, though single readings can be large; an effect the other way counts as inactive or inconclusive.

What was measured:
[1] = molecular target: Beta-2 adrenergic receptor (Homo sapiens) (UniProt P07550); assay: qHTS validation assay of beta-arrestin-biased ligands of beta2-adrenergic receptor (AID 485366); details: cell-based beta-arrestin recruitment to ADRB2, qHTS; series mostly up to 46.1 µM
Outline: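 qHTS, Tango cells, 1500 cells/well, DMEM + 1% FBS. Cpd 18 hr at 37 degrees C. Luciferin/ATP/CoA detection mix, 15 min RT, luminescence read. %Activity from corrected signal; CRC fit, curve class.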

[2] = molecular target: ATP-dependent 6-phosphofructokinase (Trypanosoma brucei brucei) (UniProt O15648); assay: qHTS Validation Assay to Find Inhibitors of T. brucei phosphofructokinase (AID 485368); further: potency means the concentration at half of the fitted maximal effect; details: T. brucei PFK enzyme assay, qHTS 7-point titration; series mostly up to 57.5 µM
Outline: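 Luminescent ADP detection measures PFK turnover of fructose-6-phosphate (0.5 mM) with ATP (0.1 mM) at pH 8.0. Reaction runs 45 min at room temperature with 1.25 nM enzyme; inhibitors tested as titrations up to 57 uM.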

[3] = Quantitative high throughput screen for delayed death inhibitors of the malarial parasite plastid, 96 hour incubation (AID 488745); details: Plasmodium falciparum growth; series mostly up to 28.7 µM; further: nearly all actives have a fitted effect of over 70% in size; further: potency means the concentration at half of the fitted maximal effect
Outline: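 Luciferase-expressing P. falciparum, infected RBCs 2% Hct/0.1% parasitemia (final); 96 h cpd exposure, 37 C, 5% CO2; RPMI 1640 + 0.5% Albumax, bicarbonate, gentamycin. Readout: luminescence loss = growth inhibition.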

[4] = Quantitative high throughput screen for delayed death inhibitors of the malarial parasite plastid, 48 hour incubation (AID 488752); details: Plasmodium falciparum growth; series mostly up to 28.7 µM; further: nearly all actives have a fitted effect of over 65% in size; further: potency means the concentration at half of the fitted maximal effect
Outline: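 Luciferase-expressing P. falciparum in RBCs, 2% Hct, 0.1% parasitemia final; RPMI 1640 + 0.5% Albumax; 48 h, 37 C, 5% CO2; luminescence readout, signal drop = growth inhibition.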

[5] = molecular target: Thioredoxin reductase 1, cytoplasmic (Rattus norvegicus) (UniProt O89049); assay: qHTS Assay for Substrates of Mammalian Selenoprotein Thioredoxin Reductase 1 (TrxR1) (AID 488772); details: purified TrxR1, NADPH consumption substrate assay; series mostly up to 57.1 µM;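 further: a drop in NADPH fluorescence below the no-compound background marks a TrxR1 substrate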
Outline: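 In this dual-purpose format, potential substrates are identified from the first fluorescence read after selenite addition, not from the 8-minute delta. Rat enzyme is preincubated with NADPH and then with compound at ~22 deg C.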

[6] = molecular target: Thioredoxin reductase 1, cytoplasmic (Rattus norvegicus) (UniProt O89049); assay: qHTS Assay for Inhibitors of Mammalian Selenoprotein Thioredoxin Reductase 1 (TrxR1) (AID 488773); details: purified TrxR1 enzyme activity; Potency: inhibition; series mostly up to 57.1 µM;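 further: drop in NADPH fluorescence over an 8 min run after selenite addition; nearly all actives have a fitted effect of over 40% in size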
Outline: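 Inhibition is scored from the loss of NADPH fluorescence between first and last reads of an 8-min kinetic run. Selenite (400 uM) was the substrate, added after 15 min compound preincubation at room temperature.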

[7] = molecular target: Flap endonuclease 1 (Homo sapiens) (UniProt P39748); assay: qHTS Validation Assay for the Inhibitors of Human Flap endonuclease 1 (FEN1) (AID 488816); details: FEN1 nuclease activity, fluorogenic DNA substrate; series mostly up to 57.1 µM; further: potency means the concentration at half of the fitted maximal effect
Outline: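 qHTS format: compounds and 10 nM FEN1 incubated 15 min at room temperature before adding 50 nM substrate. Cleavage followed by reads at 0 and 15 min; normalized data fitted to a four-parameter Hill curve.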

[8] = molecular target: M-phase phosphoprotein 8 (Homo sapiens) (UniProt Q99549); assay: qHTS Validation Assay for Inhibitors for MPP8 Chromodomain Interactions with Methylated Histone Tails (AID 488949); details: AlphaScreen MPP8 binding to H3K9me3 peptide; series mostly up to 57.1 µM; further: nearly all actives have a fitted effect of over 55% in size; further: potency means the concentration at half of the fitted maximal effect
Outline: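 Disruption of the preformed MPP8–trimethyl-H3K9 peptide complex (both 50 nM, 30 min, RT) is measured after 30 min compound exposure, using AlphaScreen proximity beads; aurintricarboxylic acid titration serves as plate control.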

[9] = molecular target: Chromobox protein homolog 1 (Homo sapiens) (UniProt P83916); assay: qHTS Validation Assay for Inhibitors of HP1-beta Chromodomain Interactions with Methylated Histone Tails (AID 488953); details: HP1-beta chromodomain / methylated histone peptide binding assay; series mostly up to 114 µM; further: nearly all actives have a fitted effect of over 50% in size; further: potency means the concentration at half of the fitted maximal effect
Outline: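 AlphaScreen proximity readout: streptavidin donor and Ni-chelate acceptor beads, 10 ug/mL final, 30 min dark, RT. Complex of 50 nM HP1-beta and 50 nM b-H3(1-18)K9me3 formed 30 min, then compound-treated 30 min; PBS pH 7.4/0.01% Tween-20.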

[10] = molecular target: Methanococcus maripaludis chaperonin (MmCpn) (UniProt Q6LX38); assay: High-Throughput Screening for Modulators of Cytosolic Chaperonin Activity: MmCpn Primary Screen (AID 488978); details: Purified MmCpn ATPase activity, ADP HTRF detection, 10 min; series mostly up to 76.9 µM;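 further: 50 nM MmCpn enzyme hydrolysing 30 µM ATP at 37 °C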
Outline: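 Measures ATPase turnover of the M. maripaludis chaperonin (50 nM final) against 30 uM ATP over 10 min at 37C, with compound added 5 min beforehand at room temperature. ADP is quantified by HTRF immunodetection.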

Measured: Potency

Sequence of Chromobox protein homolog 1 (Homo sapiens) (P83916 whole entry, looked up): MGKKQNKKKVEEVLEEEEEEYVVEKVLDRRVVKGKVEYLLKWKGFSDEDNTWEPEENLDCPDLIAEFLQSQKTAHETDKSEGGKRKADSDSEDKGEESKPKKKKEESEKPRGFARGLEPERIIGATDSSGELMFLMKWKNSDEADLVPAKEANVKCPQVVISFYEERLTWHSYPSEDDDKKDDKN
Sequence of M-phase phosphoprotein 8 (Homo sapiens) (Q99549 whole entry, looked up): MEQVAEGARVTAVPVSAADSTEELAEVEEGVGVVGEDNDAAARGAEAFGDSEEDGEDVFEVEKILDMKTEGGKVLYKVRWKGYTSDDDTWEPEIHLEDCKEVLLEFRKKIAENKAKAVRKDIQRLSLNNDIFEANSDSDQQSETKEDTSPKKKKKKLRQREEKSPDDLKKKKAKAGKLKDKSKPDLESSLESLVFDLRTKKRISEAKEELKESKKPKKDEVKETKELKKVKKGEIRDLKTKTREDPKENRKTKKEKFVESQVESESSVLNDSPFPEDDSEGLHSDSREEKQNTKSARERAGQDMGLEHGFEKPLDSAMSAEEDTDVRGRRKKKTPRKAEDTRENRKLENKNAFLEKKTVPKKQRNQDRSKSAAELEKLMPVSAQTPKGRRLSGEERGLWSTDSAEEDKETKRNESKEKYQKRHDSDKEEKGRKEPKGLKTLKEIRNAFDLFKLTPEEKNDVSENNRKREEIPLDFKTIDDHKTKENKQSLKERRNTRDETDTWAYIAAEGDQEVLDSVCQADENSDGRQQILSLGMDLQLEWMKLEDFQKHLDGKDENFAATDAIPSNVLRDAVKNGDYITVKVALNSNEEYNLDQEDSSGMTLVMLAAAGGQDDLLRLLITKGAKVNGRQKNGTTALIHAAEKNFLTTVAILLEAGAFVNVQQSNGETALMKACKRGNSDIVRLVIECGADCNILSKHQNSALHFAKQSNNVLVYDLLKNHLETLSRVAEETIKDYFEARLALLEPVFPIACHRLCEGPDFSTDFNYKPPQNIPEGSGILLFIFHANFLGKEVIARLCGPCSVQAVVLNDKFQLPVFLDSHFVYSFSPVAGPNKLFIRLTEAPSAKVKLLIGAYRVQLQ
Sequence of Methanococcus maripaludis chaperonin (MmCpn) (Q6LX38 1-543): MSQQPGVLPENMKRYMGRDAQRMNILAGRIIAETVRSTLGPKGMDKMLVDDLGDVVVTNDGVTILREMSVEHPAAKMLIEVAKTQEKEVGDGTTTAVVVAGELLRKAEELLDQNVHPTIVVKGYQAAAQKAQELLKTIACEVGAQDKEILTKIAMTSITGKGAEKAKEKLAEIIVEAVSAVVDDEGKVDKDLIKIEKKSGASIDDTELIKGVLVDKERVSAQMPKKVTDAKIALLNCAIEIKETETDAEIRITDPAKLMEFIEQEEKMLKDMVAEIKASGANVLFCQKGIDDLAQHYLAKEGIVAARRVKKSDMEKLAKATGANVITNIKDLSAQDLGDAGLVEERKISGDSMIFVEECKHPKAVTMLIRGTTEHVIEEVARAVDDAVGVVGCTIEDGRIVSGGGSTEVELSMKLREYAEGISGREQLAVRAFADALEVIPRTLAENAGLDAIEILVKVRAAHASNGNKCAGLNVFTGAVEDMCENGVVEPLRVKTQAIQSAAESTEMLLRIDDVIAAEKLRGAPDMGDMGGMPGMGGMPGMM
Sequence of Beta-2 adrenergic receptor (Homo sapiens) (P07550 whole entry, looked up): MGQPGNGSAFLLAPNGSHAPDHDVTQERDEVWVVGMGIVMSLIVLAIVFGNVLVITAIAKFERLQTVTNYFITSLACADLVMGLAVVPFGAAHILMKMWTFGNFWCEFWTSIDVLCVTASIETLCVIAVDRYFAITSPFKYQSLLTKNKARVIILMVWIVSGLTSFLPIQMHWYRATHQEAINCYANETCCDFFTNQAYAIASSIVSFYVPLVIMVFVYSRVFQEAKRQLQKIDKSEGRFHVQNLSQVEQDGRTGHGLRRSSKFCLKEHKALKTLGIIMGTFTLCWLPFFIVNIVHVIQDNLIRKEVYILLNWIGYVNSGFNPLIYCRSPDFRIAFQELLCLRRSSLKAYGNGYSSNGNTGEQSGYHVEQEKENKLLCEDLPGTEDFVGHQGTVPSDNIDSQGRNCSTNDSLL
Sequence of Flap endonuclease 1 (Homo sapiens) (P39748 whole entry, looked up): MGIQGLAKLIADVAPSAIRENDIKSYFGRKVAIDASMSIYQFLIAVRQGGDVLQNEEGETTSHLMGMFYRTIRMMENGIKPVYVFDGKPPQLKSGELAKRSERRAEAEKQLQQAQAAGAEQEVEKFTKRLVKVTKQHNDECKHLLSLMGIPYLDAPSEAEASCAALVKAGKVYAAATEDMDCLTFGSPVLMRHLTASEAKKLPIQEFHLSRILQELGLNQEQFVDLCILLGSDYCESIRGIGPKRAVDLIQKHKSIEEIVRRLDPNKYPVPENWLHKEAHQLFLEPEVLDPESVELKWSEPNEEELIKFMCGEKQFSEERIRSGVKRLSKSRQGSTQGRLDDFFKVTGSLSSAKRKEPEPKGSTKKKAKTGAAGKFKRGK
Sequence of Thioredoxin reductase 1, cytoplasmic (Rattus norvegicus) (O89049 whole entry, looked up): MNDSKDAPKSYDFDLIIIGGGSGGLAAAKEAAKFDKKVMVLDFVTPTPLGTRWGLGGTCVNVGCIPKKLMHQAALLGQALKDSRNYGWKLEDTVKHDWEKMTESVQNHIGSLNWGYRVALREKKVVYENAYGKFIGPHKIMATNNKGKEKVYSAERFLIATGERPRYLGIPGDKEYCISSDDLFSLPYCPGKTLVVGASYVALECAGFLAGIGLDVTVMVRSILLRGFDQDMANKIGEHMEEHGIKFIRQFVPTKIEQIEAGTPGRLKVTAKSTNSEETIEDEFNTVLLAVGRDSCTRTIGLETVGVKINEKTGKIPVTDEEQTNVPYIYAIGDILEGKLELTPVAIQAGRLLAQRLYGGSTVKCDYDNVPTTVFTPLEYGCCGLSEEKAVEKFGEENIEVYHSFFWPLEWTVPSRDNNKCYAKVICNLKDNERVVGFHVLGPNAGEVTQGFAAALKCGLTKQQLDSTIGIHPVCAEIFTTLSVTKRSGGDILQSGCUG
Sequence of ATP-dependent 6-phosphofructokinase (Trypanosoma brucei brucei) (O15648 whole entry, looked up): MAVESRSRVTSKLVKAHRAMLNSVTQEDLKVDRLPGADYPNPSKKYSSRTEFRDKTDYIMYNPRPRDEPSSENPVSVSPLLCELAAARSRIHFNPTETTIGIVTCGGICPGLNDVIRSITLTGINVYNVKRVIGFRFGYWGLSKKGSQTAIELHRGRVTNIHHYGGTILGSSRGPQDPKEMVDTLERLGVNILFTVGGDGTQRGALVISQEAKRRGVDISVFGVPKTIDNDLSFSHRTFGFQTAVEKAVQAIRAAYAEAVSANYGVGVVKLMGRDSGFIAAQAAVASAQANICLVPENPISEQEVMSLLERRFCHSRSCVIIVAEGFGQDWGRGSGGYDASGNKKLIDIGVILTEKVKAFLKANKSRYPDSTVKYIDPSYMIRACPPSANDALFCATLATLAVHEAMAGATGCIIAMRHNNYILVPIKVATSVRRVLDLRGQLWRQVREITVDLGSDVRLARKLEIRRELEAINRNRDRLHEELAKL

CC1CCN=C(N)S1 (stereo not drawn)
inactive: all assays above

N=C(N)c1ccccc1
not listed: [10]
inactive: all other assays above

CC[C@@H]1Cc2cc(O)ccc2C2=C1c1ccc(O)cc1C[C@H]2CC
35.5 µM (active) and inactive: [8]
active: [4] 13.1 µM | [9] 31.6 µM
inactive: all other assays above

CC1=C(C(=O)O)N2C(=O)[C@@H](NC(=O)C(N)C3=CCC=CC3)[C@H]2SC1 (stereo partly drawn)
not listed: [7]
inactive: all other assays above

N=C(N)SCCc1cnc[nH]1
not listed: [9]
inactive: all other assays above

Cc1ccc2c(c1)C(N1CCN(C)CC1)=Nc1cccnc1N2
not listed: [9] | [10]
inactive: all other assays above

NC1C=CC=C(C(=O)O)C1 (stereo not drawn)
inactive: all assays above

CN(C)CCC(c1ccc(Br)cc1)c1ccccn1 (stereo not drawn)
inactive: all assays above

COc1cc(/C=C(\C#N)C(=O)c2ccc(O)c(O)c2)cc(I)c1O
active: [2] 6.01 µM | [7] 0.844 µM | [8] 8.91 µM and 8.44 µM | [9] 10 µM
not listed: [6]
inactive: all other assays above

Clc1nccc2c1ccc1ccccc12
inactive: all assays above

O=C(O)c1cccnc1C(=O)O
not listed: [9]
inactive: all other assays above

NC(=O)c1ccccc1
not listed: [6]
inactive: all other assays above

N[C@H](C(=O)O)c1cc(O)cc(O)c1
inactive: all assays above

CC1C(=O)N(C)C(=O)c2nc[nH]c21 (stereo not drawn)
inactive: all assays above

O[Si](CCCN1CCCCC1)(c1ccc(F)cc1)C1CCCCC1 (stereo not drawn)
active: [3] 0.117 µM | [4] 0.117 µM
inactive: all other assays above

Cn1ccnc1
not listed: [7]
inactive: all other assays above

CN[C@H](CC(=O)O)C(=O)O
not listed: [10]
inactive: all other assays above

CC(N)=O
not listed: [7]
inactive: all other assays above

Nn1nnc2ccccc21
inactive: all assays above

NC(N)=[N+]1CCc2ccccc2C1
inactive: all assays above

CC(C)C[C@H](NC(=O)[C@H](O)[C@H](N)Cc1ccccc1)C(=O)O
inactive: all assays above

COC(=O)C(C)(N)Cc1ccc(O)cc1 (stereo not drawn)
not listed: [9]
inactive: all other assays above
